“And” between values parts separate entries of the source, which are not always exact repeats. Equal values may be shown once. The whole screen tested about 5,500 compounds, of which about 2,000 (36%) were called active. Not shown: some 18% with an inconclusive outcome. Rule as the data show it: active = normalized growth mostly below about 0.91 (no sharp cut-off); inconclusive = no clear call, values can overlap the other calls; inactive = mostly above about 0.92. This is one part of the list.
Test: chemical genetic growth profiling, strain panel (AID 1159580);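 also: tested at 20 µM; growth read once vehicle control cultures reached saturation at 30 °C; 1 = growth at the plate median or of vehicle wells; lower values mean less growth of the strain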
Details: S. cerevisiae deletion strains, growth OD

Measured: normalized growth

COP(=S)(OC)Oc1ccc([N+](=O)[O-])cc1
inactive: locus YAL013W, strain DEP1, active compounds read low 1.03 | locus YAL021C, strain ccr4, active compounds read low 1.01 | locus YAL026C, strain drs2, active compounds read low 0.995 | locus YAL030W, strain snc1, active compounds read low 1 | locus YBL061C, strain skt5, active compounds read low 1 | locus YBR009C, strain hhf1, active compounds read low 0.995 | locus YBR021W, strain FUR4, active compounds read low 1.01 | locus YBR023C, strain chs3, active compounds read low 0.994 | locus YBR171W, strain sec66, active compounds read low 0.994 | locus YBR229C, strain ROT2, active compounds read low 0.96 | locus YBR231C, strain swc5, active compounds read low 0.988 | locus YBR279W, strain paf1, active compounds read low 1 | locus YCL011C, strain gbp2, active compounds read low 0.992 | locus YCL016C, strain dcc1, active compounds read low 0.99 | locus YCL029C, strain bik1, active compounds read low 0.975 | locus YCL061C, strain MRC1, active compounds read low 0.991 | locus YCL069W, strain vba3, active compounds read low 0.996 | locus YCR088W, strain abp1, active compounds read low 0.99 | locus YDL005C, strain med2, active compounds read low 0.991 | locus YDL035C, strain GPR1, active compounds read low 0.988 | locus YDL040C, strain nat1, active compounds read low 0.993 | locus YDL074C, strain BRE1, active compounds read low 0.949 | locus YDL101C, strain DUN1, active compounds read low 0.973 | locus YDL134C, strain PPH21, active compounds read low 0.988 | locus YDL185W, strain tfp1, active compounds read low 0.958 | locus YDL192W, strain arf1, active compounds read low 0.972 | locus YDR001C, strain nth1, active compounds read low 1 | locus YDR069C, strain doa4, active compounds read low 0.956 | locus YDR101C, strain arx1, active compounds read low 0.984 | locus YDR137W, strain rgp1, active compounds read low 0.885 | locus YDR150W, strain NUM1, active compounds read low 0.975 | locus YDR159W, strain sac3, active compounds read low 0.981 | locus YDR162C, strain NBP2, active compounds read low 0.978 | locus YDR195W, strain ref2 1 | locus YDR297W, strain sur2, active compounds read low 0.996 | locus YDR318W, strain mcm21, active compounds read low 0.98 | locus YDR334W, strain swr1, active compounds read low 0.998 | locus YDR335W, strain msn5, active compounds read low 1.01 | locus YDR388W, active compounds read low 0.983 | locus YDR392W, strain spt3, active compounds read low 0.922 | locus YDR502C, strain sam2, active compounds read low 0.971 | locus YEL003W, strain gim4, active compounds read low 0.996 | locus YEL037C, strain rad23, active compounds read low 0.999 | locus YEL061C, strain CIN8 (second series), active compounds read low 1 | locus YEL061C, strain CIN8, active compounds read low 0.976 | locus YER015W, strain faa2, active compounds read low 0.996 | locus YER016W, strain bim1, active compounds read low 0.997 | locus YER110C, active compounds read low 0.963 | locus YER111C, strain swi4, active compounds read low 1 | locus YER155C, strain BEM2 (second series), active compounds read low 0.94 | locus YER155C, strain BEM2, active compounds read low 1.01 | locus YER167W, strain BCK2, active compounds read low 0.979 | locus YFR010W, strain ubp6, active compounds read low 0.999 | locus YGL078C, strain dbp3, active compounds read low 0.985 | locus YGL086W, strain mad1, active compounds read low 0.994 | locus YGL167C, strain pmr1, active compounds read low 0.992 | locus YGL173C, strain kem1, active compounds read low 0.99 | locus YGL227W, strain vid30, active compounds read low 0.993 | locus YGL240W, strain doc1, active compounds read low 0.987 | locus YGL248W, strain PDE1, active compounds read low 0.966 | locus YGL253W, strain hxk2, active compounds read low 0.999 | locus YGR078C, strain PAC10, active compounds read low 0.989 | locus YGR135W, strain pre9, active compounds read low 0.976 | locus YGR229C, strain SMI1, active compounds read low 0.99 | locus YGR252W, strain gcn5, active compounds read low 0.968 | locus YHR013C, strain ard1, active compounds read low 1.02 | locus YHR027C, strain rpn1, active compounds read low 0.987 | locus YHR030C, strain SLT2, active compounds read low 0.998 and 0.993 | locus YHR079C, strain IRE1 (second series), active compounds read low 0.984 | locus YHR079C, strain IRE1, active compounds read low 0.988 | locus YHR094C, strain hxt1, active compounds read low 0.987 | locus YHR129C, strain ARP1, active compounds read low 0.978 | locus YHR142W, strain chs7, active compounds read low 0.965 | locus YHR200W, strain rpn10, active compounds read low 0.987 | locus YIL066C, strain RNR3, active compounds read low 0.967 | locus YIL073C, strain SPO22, active compounds read low 0.993 | locus YIL125W, strain kgd1, active compounds read low 0.971 | locus YIR030C, strain dcg1, active compounds read low 0.98 | locus YJL092W, strain hpr5, active compounds read low 0.996 | locus YJL095W, strain BCK1 (second series), active compounds read low 0.993 | locus YJL095W, strain BCK1, active compounds read low 0.974 and 1.01 | locus YJL115W, strain asf1, active compounds read low 0.986 | locus YJL129C, strain trk1, active compounds read low 0.988 | locus YJL134W, strain LCB3, active compounds read low 0.984 | locus YJL154C, strain vps35, active compounds read low 1 | locus YJL164C, strain tpk1, active compounds read low 0.99 | locus YJL166W, strain qcr8, active compounds read low 0.983 | locus YJL168C, strain set2, active compounds read low 0.982 | locus YJL187C, strain SWE1 (second series), active compounds read low 0.983 | locus YJL187C, strain SWE1, active compounds read low 1.02 | locus YJR043C, strain POL32, active compounds read low 0.983 | locus YJR066W, strain TOR1, active compounds read low 0.953
